Test results published in PubChem BioAssay (NCATS).
Inconclusive results are not listed. Active and inactive are the calls of the source. Calls come from the whole dose curve; as a rule, active = well fitted inhibition curve with a large enough effect; inconclusive = small, poorly fitted or top-dose-only effect; inactive = flat fitted curve, though single readings scatter.

How the values were obtained:
Assay in all cases: qHTS profiling for inhibitors of Plasmodium falciparum proliferation (AID 504749); note: nearly all actives have a fitted effect of over 60% in size
Conditions in all cases: P. falciparum in erythrocytes, SYBR Green DNA, 72 h; series mostly up to 28.7 µM
CP260 = system: CP260
Outline: (§1)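 P. falciparum-infected erythrocytes (0.3% parasitemia, 2.5% hematocrit) incubated with compound 72 h at 37 C, 5% CO2. Parasite DNA detected by SYBR Green after lysis, overnight at room temperature; normalised to 0.29 uM artemisinin and DMSO.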

CP262 = system: CP262
Outline: as §1

CP265 = system: CP265
Outline: as §1

CP266 = system: CP266
Outline: as §1

CP268 = system: CP268
Outline: as §1

CP269 = system: CP269
Outline: as §1

CP286 = system: CP286
Outline: as §1

CP291 = system: CP291
Outline: as §1

CP305 = system: CP305
Outline: as §1

CP297 = system: CP297
Outline: as §1

Measured: Potency
Potency is the fitted concentration of half-maximal effect.

O=C(O)/C=C/C(=O)Nc1ccc(S(=O)(=O)Nc2nccs2)cc1
inactive: CP260 | CP262 | CP265 | CP266 | CP268 | CP269 | CP286 | CP291 | CP305

COc1ccc2c(=O)c(C)c(-c3ccccc3)oc2c1CN(C)C
inactive: CP260 | CP262 | CP265 | CP266 | CP269 | CP297 | CP305

CN1C(C(=O)Nc2ccccn2)C(=O)c2sc(Cl)cc2S1(=O)=O (centres undefined)
inactive: CP260 | CP262 | CP265 | CP266 | CP268 | CP269 | CP286 | CP297 | CP305

CC1=C(/C=C/C(C)=C/C=C/C(C)=C/C(=O)Oc2c(C)c(C)c3c(c2C)CC[C@@](C)(CCC[C@H](C)CCC[C@H](C)CCCC(C)C)O3)C(C)(C)CCC1
inactive: CP260 | CP262 | CP265 | CP268 | CP269 | CP286 | CP291 | CP297 | CP305

NCCO/C=C/[C@H](N)C(=O)O
inactive: CP260 | CP262 | CP265 | CP268 | CP269 | CP286 | CP291 | CP297 | CP305

CO/N=C(/C(=O)N[C@@H]1C(=O)N2C(C(=O)O)=C(COC(N)=O)CS[C@H]12)c1ccco1
inactive: CP260 | CP262 | CP265 | CP266 | CP268 | CP269 | CP286 | CP291 | CP305

Cc1cccc(C)c1NC(=O)NC1=CCCN1C
inactive: CP260 | CP262 | CP265 | CP268 | CP269 | CP286 | CP291 | CP297 | CP305

COc1ccc2nc(NC(=O)Nc3ccccc3)sc2c1
inactive: CP260 | CP262 | CP265 | CP266 | CP268 | CP286 | CP297 | CP305

CCCCO
inactive: CP260 | CP262 | CP265 | CP268 | CP269 | CP286 | CP291 | CP297 | CP305

[O]=[Bi][O][Bi]=[O]
inactive: CP260 | CP262 | CP265 | CP268 | CP269 | CP286 | CP291 | CP297 | CP305

CN(C)C=Nc1c(I)cc(I)c(CCC(=O)O)c1I
inactive: CP260 | CP262 | CP265 | CP266 | CP269 | CP286 | CP291 | CP305

CCN(CC)CCC(=O)N1c2ccccc2Sc2ccc(C(F)(F)F)cc21
inactive: CP260 | CP262 | CP265 | CP266 | CP268 | CP269 | CP286 | CP297 | CP305

CC(=O)[O][Al][O]C(C)=O
inactive: CP260 | CP262 | CP265 | CP266 | CP286

NC(=S)N=Nc1ccc(NN=C(N)N)cc1
active: CP260 7.94 µM | CP262 6.01 µM | CP265 12.6 µM | CP268 9.53 µM | CP269 6.75 µM | CP286 4.47 µM | CP291 8.49 µM | CP297 9.53 µM | CP305 7.57 µM

NC(=O)Oc1ccc(Cc2ccccc2)cc1
inactive: CP260 | CP262 | CP265 | CP266 | CP268 | CP269 | CP286 | CP297 | CP305

CC(O)CN(C)C (centres undefined)
inactive: CP260 | CP262 | CP265 | CP268 | CP269 | CP286 | CP291 | CP297 | CP305

COc1ccc(C(=O)CCC(=O)O)c2ccccc12
inactive: CP260 | CP262 | CP265 | CP268 | CP269 | CP286 | CP291 | CP297 | CP305

O=P(O)(O)OC[C@H](O)CO
inactive: CP260 | CP262 | CP265 | CP268 | CP269 | CP286 | CP291 | CP297 | CP305

c1ccc2c(c1)Sc1ccccc1N2CCN1CCCC1
active: CP260 7.94 µM | CP265 11.2 µM | CP268 9.53 µM | CP269 15.1 µM | CP286 10 µM | CP291 13.5 µM | CP297 12 µM | CP305 15.1 µM
inactive: CP262

FC(F)OC(Cl)C(F)(F)F (centres undefined)
inactive: CP260 | CP262 | CP265 | CP266 | CP269 | CP286 | CP291 | CP297 | CP305

COc1ccc2c(c1)OC(C)(C)C(c1ccccc1)C2c1ccc(OCCN2CCCC2)cc1 (centres undefined)
active: CP260 3.98 µM | CP262 4.78 µM | CP265 3.98 µM | CP266 15.1 µM | CP269 5.36 µM | CP286 3.16 µM | CP291 6.01 µM | CP297 15.1 µM | CP305 13.5 µM

O=C1[O][Bi][O]c2ccccc21
inactive: CP260 | CP262 | CP265 | CP268 | CP269 | CP286 | CP291 | CP297 | CP305

CN1CCc2c(c3ccccc3n2Cc2ccccc2)C1
inactive: CP260 | CP265 | CP266 | CP286 | CP291 | CP297 | CP305

CCN(CC)CCOc1ccc2nc(N(C)C)sc2c1
inactive: CP260 | CP265 | CP266 | CP268 | CP269 | CP286 | CP291 | CP297 | CP305

N#Cc1ccc2c(c1)N(CCCN1CCC(O)CC1)c1ccccc1S2
active: CP260 11.2 µM
inactive: CP262 | CP266 | CP297

O=P(O)(O)OP(=O)(O)O
inactive: CP260 | CP262 | CP266 | CP268 | CP269 | CP286 | CP291 | CP297 | CP305

F[Si-2](F)(F)(F)(F)F
inactive: CP260 | CP265 | CP266 | CP268 | CP269 | CP286 | CP291 | CP297 | CP305

CCOC(=O)c1c[nH]c2cc(OCC(C)C)c(OCC(C)C)cc2c1=O
active: CP260 0.0708 µM | CP265 0.0891 µM | CP268 0.135 µM | CP286 0.0708 µM | CP291 0.0757 µM | CP305 0.0675 µM
